# From PubChem BioAssay (Tox21)
# Inconclusive results are not listed. A call without a number means that no potency is given here. Activity calls are given as the source filed them. Unless noted, calls follow the shape of the dose curve; as a rule, active = well fitted curve in the direction sought with a large enough effect in the repeat runs; inconclusive = weak or mixed curves; inactive = no such curve, though single readings can be large; an effect the other way counts as inactive or inconclusive.
# Legend:
# [1] = qHTS assay to identify small molecule agonists of the vitamin D receptor (VDR) signaling pathway - cell viability counter screen (AID 743224); also: nearly all actives have a fitted effect of over 50% in size; also: potency is read from the fitted curve at half-maximal effect
# Method in brief: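 Luminescence from CellTiter-Glo, read after 30 min at room temperature, reports viability of VDR-bla cells treated with compounds for 16 h at 37C in the wells used for the beta-lactamase FRET read.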
# [2] = qHTS assay to identify small molecule antagonists of the vitamin D receptor (VDR) signaling pathway - cell viability counter screen (AID 743225); also: nearly all actives have a fitted effect of over 50% in size
# Method in brief: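 Cytotoxicity toward the VDR-bla HEK 293T line was scored by ATP-based CellTiter-Glo luminescence, read in the wells already used for the beta-lactamase readout after 16 h compound treatment under 3 nM 1-alpha,25-dihydroxyvitamin D3 stimulation.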
# [3] = qHTS assay to identify small molecule agonists of the NFkB signaling pathway (AID 1159509; active = well fitted curve in the direction sought with a large enough effect in the signal ratio in the repeat runs, not every such curve was filed as active; the % refers to the signal ratio; also: series mostly up to about 61 µM)
# Method in brief: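 ME-180 NFkB-bla, 2,000 cells/well, overnight plating; cpd pinned in DMSO, 5 h 37 C; B/G FRET substrate 1.5 h RT; ex 405, em 460/530 nm.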
# [4] = qHTS assay to identify small molecule agonists of the endoplasmic reticulum stress response signaling pathway (AID 1159516; active = well fitted activation curve with a large enough effect in the signal ratio in the repeat runs, not every such curve was filed as active; the % refers to the signal ratio)
# Method in brief: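 Read-out is beta-lactamase cleavage of a FRET substrate (405 nm excitation; 460 and 530 nm emissions) in ESRE-bla HeLa cells after a 5 hr compound exposure at 37 C. Substrate incubation ran 2 hr at room temperature.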
# [5] = qHTS assay to identify small molecule agonists of the endoplasmic reticulum stress response signaling pathway - cell viability counter screen (AID 1159517; calls by dose curve;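 also: HeLa cells carrying an ER stress response element beta-lactamase reporter; series mostly up to about 61 µM; nearly all actives have a fitted effect of over 50% in size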)
# Method in brief: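 CellTiter-Glo was added to wells already read for beta-lactamase FRET, and luminescence was recorded 30 min later. Cells: ESRE-bla HeLa, 1,500 per well, compound exposure 5 hr at 37 C.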
# [6] = qHTS assay to identify small molecule antagonists of the retinoid-related orphan receptor gamma (ROR-gamma) signaling pathway - cell viability counter screen (AID 1159520); also: nearly all actives have a fitted effect of over 50% in size
# Method in brief: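 Tet-on ROR gamma CHO cells (1,000/well) were plated 4 hr, given compounds in DMSO for 2 hr at 37 C, then induced with 1 uM final doxycycline for 16 hr. Viability was read as ATP by CellTiter-Glo luminescence after 30 min.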
# [7] = biological target: Nuclear receptor ROR-gamma (Homo sapiens) (UniProt P51449); assay: qHTS assay to identify small molecule antagonists of the retinoid-related orphan receptor gamma (ROR-gamma) signaling pathway (AID 1159521; also: nearly all actives have a fitted effect of over 50% in size; also: potency is read from the fitted curve at half-maximal effect)
# Method in brief: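 Readout: ONE-Glo luciferase luminescence, 30 min at room temperature. System: Tet-on RORγ CHO, RORE-LUC. Sequence: compound 2 h, doxycycline 1 uM final, 16 h at 37 C.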
# [8] = qHTS assay to identify small molecule agonists of the AP-1 signaling pathway - cell viability counter screen (AID 1159525; calls by dose curve; also: nearly all actives have a fitted effect of over 55% in size; also: potency is read from the fitted curve at half-maximal effect)
# Method in brief: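 ME-180 AP-1-bla, 2500 cells/well, Opti-MEM + 0.5% dialyzed FBS; overnight 37 °C; cpd 15-pt titration, 5 h 37 °C; CellTiter-Glo 30 min RT; luminescence read; normalised to TOAB and DMSO controls.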
# [9] = qHTS assay to identify small molecule agonists of the AP-1 signaling pathway (AID 1159526; calls by dose curve)
# [10] = qHTS assay to identify small molecule agonists of the NFkB signaling pathway - cell viability counter screen (AID 1159515; calls by dose curve; also: series mostly up to about 61 µM; nearly all actives have a fitted effect of over 55% in size)
# Method in brief: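 Luminescence from CellTiter-Glo (30 min, room temperature) gives viability, measured in the same wells as the beta-lactamase reporter read. Cells were NFkB-bla ME-180, 2,000 per well, treated 5 hr with compounds.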
SMILES,Potency [1],Potency [2],outcome [3],outcome [4],Potency [5],Potency [6],Potency [7],Potency [8],outcome [9],Potency [10]
Cc1ccc2ccccc2c1,inactive,inactive,inactive,inactive,inactive,inactive,inactive,inactive,inactive,
CC(=O)c1cc2c(cc1C)C(C)(C)C(C)CC2(C)C (centres undefined),49 µM (active),inactive,inactive,,,inactive,,49 µM (active),,inactive
O=S1OC[C@@H]2[C@H](CO1)[C@]1(Cl)C(Cl)=C(Cl)[C@@]2(Cl)C1(Cl)Cl (some centres undefined),49 µM (active),,inactive,,,inactive,,,,inactive
NC(=O)C(Cl)(Cl)Cl,inactive,inactive,inactive,inactive,inactive,inactive,inactive,inactive,inactive,
Clc1cccc2ccccc12,inactive,inactive,inactive,inactive,inactive,inactive,inactive,inactive,inactive,
C=C(C#N)CCC#N,inactive,inactive,inactive,inactive,inactive,inactive,inactive,inactive,inactive,
COP(=S)(OC)Oc1cc(Cl)c(I)cc1Cl,,inactive,inactive,,,inactive,,inactive,,inactive
C=CC(=O)OCC(C)O (centres undefined),inactive,,inactive,inactive,inactive,inactive,inactive,inactive,inactive,
CCOP(=S)(OCC)Oc1cc(Cl)c(Br)cc1Cl,,inactive,inactive,,,inactive,,inactive,,inactive
COc1c(C(C)(C)C)cc([N+](=O)[O-])c(C)c1[N+](=O)[O-],inactive,inactive,inactive,inactive,inactive,inactive,inactive,inactive,,
C=CC(=O)OCC(C)C,inactive,inactive,inactive,inactive,inactive,inactive,inactive,inactive,inactive,
CC(=O)C(C)(C)C,inactive,,inactive,,,inactive,,inactive,inactive,inactive
CCN(C)N=O,inactive,,inactive,,,inactive,,inactive,,inactive
Oc1ccc(Cl)c(Cl)c1Cl,,inactive,inactive,,inactive,,50.3 µM (active),inactive,inactive,
Clc1ccc(C(OCCN2CCCCC2)c2ccccc2)cc1 (centres undefined),,inactive,inactive,inactive,inactive,inactive,,inactive,,
COP(=O)(OC)O/C(=C/Cl)c1cc(Cl)c(Cl)cc1Cl,,,inactive,inactive,,inactive,,inactive,,
CO[C@@H]1[C@H](OC(=O)NC(=O)CCl)CC[C@]2(CO2)[C@H]1[C@@]1(C)O[C@@H]1CC=C(C)C,inactive,,inactive,,,,,,,
C=CC(=O)OC(C)(C)C,inactive,inactive,inactive,,,inactive,,inactive,inactive,
N#Cc1cc(I)c(O)c(I)c1,,,inactive,,inactive,inactive,,inactive,inactive,
CCC(COC(=O)c1cc(OC)c(OC)c(OC)c1)(c1ccccc1)N(C)C (centres undefined),inactive,inactive,inactive,,inactive,inactive,inactive,inactive,,
CCCCC(CC)COP(=O)(Oc1ccccc1)Oc1ccccc1 (centres undefined),,inactive,inactive,inactive,inactive,inactive,inactive,inactive,,
CC(C)(CCl)C(=O)Cl,inactive,,inactive,inactive,inactive,inactive,,inactive,,
CC1C(=O)C[C@]2(C(C)C)C[C@H]12 (some centres undefined),inactive,,inactive,,inactive,inactive,,inactive,inactive,
C=CC(=O)OCCCCO,inactive,inactive,inactive,inactive,inactive,inactive,,inactive,,
